The record followed here is PubChem BioAssay (NCATS).

Results filed as inconclusive are left out. Values without a mark were called inactive. Calls of active or inactive are those of the source. Unless noted, calls come from the whole dose curve; as a rule, active = well fitted curve in the direction sought with a large enough effect; inconclusive = small, poorly fitted or top-dose-only effect, or another doubt; inactive = no such curve, though single readings can be large; an effect the other way counts as inactive or inconclusive.

Experiment [1] addresses Voltage-gated inwardly rectifying potassium channel KCNH2 (Homo sapiens) (UniProt Q12809). Briefly: qHTS Assay for Small Molecule Inhibitors of the Human hERG Channel Activity (AID 588834).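 Note: top concentration of the series differs between compounds; % is set by controls: 0 for no effect and ±100 for the full control effect; lower thallium flux fluorescence means stronger hERG block; nearly all actives have a fitted effect of over 50% in size.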 An outline of the steps: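 In hERG-transduced U2OS cells, dye-loaded for 1 hr at room temperature in dark, test compounds incubated 10 min at 37 °C before thallium stimulation. AC50 values derived by Hill modelling of concentration-response.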
(In general: qHTS replaces the single test concentration by a dilution series.)

Experiment [2] addresses Luciferin 4-monooxygenase (Photinus pyralis) (UniProt P08659). Kind of experiment: Biochemical firefly luciferase enzyme assay for NPC (AID 624030). Note: nearly all actives have a fitted effect of over 70% in size. Note: potency is the fitted concentration of half-maximal effect. An outline of the steps: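 Direct inhibition of firefly luciferase enzyme (10 nM final, 50 mM Tris Acetate) assessed by luminescence within 5 minutes. Percent activity scaled between DMSO and PTC124 positive control, with concentration-effect curves classified by fit quality and response.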

Experiment [3] can be described thus: S16 Schwann cell viability assay (CellTiter-Glo assay) (AID 624031).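 Note: plate controls were DMSO-treated cells for no effect and cell-free wells for full effect; nearly all actives have a fitted effect of over 70% in size.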 The method, boiled down:
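Native S16 Schwann cells (rat), serum-containing medium, overnight attachment then 24 h drug exposure at 37 °C/5% CO2. CellTiter-Glo ATP signal; normalized to cell-free and vehicle wells.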
Background: ATP-based viability assays read luminescence as a measure of living cells.

Experiment [4] in a line: S16 Schwann cell PMP22 intronic element firefly luciferase assay (AID 624032).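 Note: plate controls were DMSO for no effect and PTC124 positive control mean for full effect; nearly all actives have a fitted effect of over 30% in size.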 An outline of the steps: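 Luciferase reporter of PMP22 intronic-element expression in stably transfected S16 rat Schwann cells, read by ONE-Glo luminescence after 24 h compound exposure at 37 C. Activity scaled between DMSO (0%) and positive-control PTC124; concentration-effect curves quality-classified.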

The nature of experiment [5]: S16 Schwann cell PMP22 intronic element beta-lactamase assay (AID 624044; calls by dose curve;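 note: 0% = DMSO and -100% = potassium clavulanate positive control; nearly all actives have a fitted effect of over 15% in size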). As to conditions: S16 rat Schwann cells, PMP22 element beta-lactamase FRET, 24 h; ratio activity, negative = inhibition: at 38.3 µM (top of the series) unless noted. The method, boiled down: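 Beta-lactamase reporter under a PMP22 intronic regulatory element in stable S16 rat Schwann cells; 24 h compound exposure. 460 nm blue signal normalized between DMSO (0%) and potassium clavulanate, with 535 nm FRET tracking viability; curves classed by r2 and response.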

Sequence of Voltage-gated inwardly rectifying potassium channel KCNH2 (Homo sapiens) (Q12809 whole entry, looked up): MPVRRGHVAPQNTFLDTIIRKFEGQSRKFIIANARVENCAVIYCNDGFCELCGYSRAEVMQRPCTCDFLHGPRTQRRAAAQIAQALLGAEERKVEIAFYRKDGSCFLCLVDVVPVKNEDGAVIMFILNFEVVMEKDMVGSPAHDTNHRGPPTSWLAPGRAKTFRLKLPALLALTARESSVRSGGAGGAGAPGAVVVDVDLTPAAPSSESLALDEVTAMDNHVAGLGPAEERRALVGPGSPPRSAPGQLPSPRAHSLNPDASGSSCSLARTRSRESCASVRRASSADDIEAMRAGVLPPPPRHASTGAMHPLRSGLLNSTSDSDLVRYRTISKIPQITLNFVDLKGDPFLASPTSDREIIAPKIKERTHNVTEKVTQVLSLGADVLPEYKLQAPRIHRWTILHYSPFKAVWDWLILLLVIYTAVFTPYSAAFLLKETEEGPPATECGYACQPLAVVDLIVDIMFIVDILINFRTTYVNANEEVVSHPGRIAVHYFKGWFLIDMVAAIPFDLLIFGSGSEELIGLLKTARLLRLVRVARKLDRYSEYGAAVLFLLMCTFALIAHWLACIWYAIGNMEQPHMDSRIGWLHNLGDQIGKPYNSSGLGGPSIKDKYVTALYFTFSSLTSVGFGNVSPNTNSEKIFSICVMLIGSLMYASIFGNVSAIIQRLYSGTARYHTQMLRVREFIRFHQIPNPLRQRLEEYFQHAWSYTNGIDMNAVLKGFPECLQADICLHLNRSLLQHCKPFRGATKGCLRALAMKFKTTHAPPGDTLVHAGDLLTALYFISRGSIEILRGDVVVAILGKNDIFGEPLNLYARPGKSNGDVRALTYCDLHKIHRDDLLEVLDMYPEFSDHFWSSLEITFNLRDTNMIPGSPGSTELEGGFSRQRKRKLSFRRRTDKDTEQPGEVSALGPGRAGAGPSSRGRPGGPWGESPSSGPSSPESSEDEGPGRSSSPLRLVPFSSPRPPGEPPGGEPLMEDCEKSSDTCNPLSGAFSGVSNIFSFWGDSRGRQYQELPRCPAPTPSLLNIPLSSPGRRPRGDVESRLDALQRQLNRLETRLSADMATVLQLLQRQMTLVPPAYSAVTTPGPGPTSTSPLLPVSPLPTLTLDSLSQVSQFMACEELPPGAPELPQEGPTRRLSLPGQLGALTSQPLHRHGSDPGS
Sequence of Luciferin 4-monooxygenase (Photinus pyralis) (P08659 whole entry, looked up): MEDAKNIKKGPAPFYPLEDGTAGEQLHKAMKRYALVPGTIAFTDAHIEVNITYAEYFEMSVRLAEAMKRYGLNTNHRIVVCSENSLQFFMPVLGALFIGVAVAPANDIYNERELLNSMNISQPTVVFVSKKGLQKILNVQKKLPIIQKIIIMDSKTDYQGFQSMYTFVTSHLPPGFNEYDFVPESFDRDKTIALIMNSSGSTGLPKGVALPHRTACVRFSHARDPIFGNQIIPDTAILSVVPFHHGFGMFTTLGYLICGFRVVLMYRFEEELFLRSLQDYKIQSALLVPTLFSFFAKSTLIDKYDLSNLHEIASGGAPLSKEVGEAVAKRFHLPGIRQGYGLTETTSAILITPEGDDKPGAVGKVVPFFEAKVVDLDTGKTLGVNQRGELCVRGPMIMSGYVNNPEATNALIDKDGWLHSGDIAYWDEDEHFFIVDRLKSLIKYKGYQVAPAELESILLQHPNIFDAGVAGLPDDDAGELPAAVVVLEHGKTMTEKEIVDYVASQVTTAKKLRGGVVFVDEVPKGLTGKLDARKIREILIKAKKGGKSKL

For the compound `C[C@H](O)CN(C)C`, the Potency entry in experiment [1], in experiment [2], in experiment [3] and in experiment [4] was “inactive” each time.
For the compound `Cc1ncc(COP(=O)(O)O)c(CN)c1O`, the Potency entry in experiment [1], in experiment [2], in experiment [3] and in experiment [4] was “inactive” each time. Further, in experiment [5], the ratio activity, negative = inhibition is -0.583%.
For the compound `O=C(O)Cc1cc(I)c(Oc2ccc(O)c(I)c2)c(I)c1`, the Potency entry in experiment [1], in experiment [2], in experiment [3] and in experiment [4] was “inactive” throughout. The ratio activity, negative = inhibition in experiment [5] was 4.37% [at 17.1 µM].
Take `C=Cc1ccc(S(=O)(=O)O)cc1`: the Potency result in experiment [1], in experiment [2], in experiment [3] and in experiment [4] was “inactive” each time. The ratio activity, negative = inhibition in experiment [5] was -7.16%.
`CC(=O)Nc1ccc(OC(C)=O)cc1`: the Potency entry in experiment [1], in experiment [2], in experiment [3] and in experiment [4] was “inactive” each time. Further, in experiment [5], the ratio activity, negative = inhibition is -15.5%.
For the compound `C=CC(=O)O`, the Potency entry in experiment [1], in experiment [2], in experiment [3] and in experiment [4] was “inactive” each time. The ratio activity, negative = inhibition in experiment [5] is -7.38%.
Consider `COc1ccc2nc(NC(=O)Nc3ccccc3)sc2c1`, for which the Potency entry in experiment [1], in experiment [3] and in experiment [4] was “inactive” each time. Besides, the Potency in experiment [2] is 721 nM (active). Besides, the ratio activity, negative = inhibition in experiment [5] was -14.6%.
